{"source": "PubChem BioAssay AID1347141", "about": "(National Center for Advancing Translational Sciences (NCATS), 2019)", "note": "The list shows a part of the results. Records with an inconclusive call do not appear. The source made the active and inactive calls. Calls follow the shape of the dose curve; as a rule, active = well fitted inhibition curve with a large enough effect; inconclusive = small, poorly fitted or top-dose-only effect; inactive = flat fitted curve, though single readings scatter."}
{"experiment": "qHTS of pediatric cancer cell lines to identify multiple opportunities for drug repurposing: Orthogonal 3D viability screen for RD cells", "conditions": "RD rhabdomyosarcoma 3D spheroid viability, PI/Hoechst imaging, 72 h; series mostly up to 30.7 µM", "description": "Drug repurposing or repositioning has been offered as a strategy for drug development in oncology programs. This approach has special potential for childhood cancers and other rare or orphan diseases, where the expected return on new drug development has been a disincentive to pharmaceuticals. […] In this project we exploit the poly-pharmacology of drugs to discover new indications via phenotypic screening of a panel of 19 well-characterized cell lines derived from solid tumors seen in children and adolescents. The goal is to identify approved drugs with previously unrecognized anticancer properties that has the potential to reveal new mechanisms and biological processes involved in carcinogenesis or drug resistance. We employed a titration-based paradigm (quantitative high-throughput screening or qHTS), where all compounds were tested at multiple concentrations for their effect on cell viability. Concentration-response curves (CRCs) were derived directly from the primary screen, and both potency and efficacy values were used to identify compounds with robust bioactivity profiles. […] These two assays will be used to validate active compounds and assess the correlation of compound's potency in 2D vs 3D cultures on selected cell lines. Assay Submitter: Nathalia J. Martinez, National Center for Advancing Translational Sciences, National Institutes of Health, Rockville, MD, USA; email: natalia.martinez@nih.gov Shen, M et al. Quantitative high-throughput phenotypic screening of pediatric cancer cell lines identifies multiple opportunities for drug repurposing. Oncotarget 2017 Dec 19;9(4):4758-4772. PMID 29435139.\nThe cells were obtained from University of North Carolina (UNC), Pediatric Preclinical Testing Program (PPT), and Coriell Institute (CI). qHTS viability in 3D culture: Cells were assayed in phenol red-free growth media at a density of 1,000 cells/well, with the exception of Daoy, and SH-N-SH which were assayed at 1,500 cells/ well. Thirty muL of cells were dispensed into 384-well, ULA, round bottom plates (Corning) using a Multidrop dispenser. Plates were spun down at 1,000 rpm for 1 min and incubated at 37 degrees C, 5% CO2, under a humidified atmosphere for either 24 (Daoy) or 48 hours (all other cell lines) to allow spheroid formation. Ninety-two nanoliter of compounds and controls (neutral control DMSO or positive control bortezomib at final concentrations of 0.5 µM) were subsequently transferred via GNF Pintool. Plates were sealed using a breathable seal (Diversified Biotech, Dedham, MA) and incubated for 72 hours at 37 degrees C. Spheroid viability was first determined by high-content imaging using Hoechst 33342 and Propidium Iodide (PI, ThermoFisher Scientific), followed by addition of CellTiter-Glo 3D (Promega). Specifically, 3 µL/well of PBS containing a 1:500 dilution of both dyes was dispensed using Multidrop. Dyes were incubated for 1 hour before imaging using the Celigo Image Cytometer. Then, 20 µl of CellTiter-Glo 3D were added per well. Plates were incubated for 30 min at RT on a VWR microplate shaker (300 rpm) and analyzed for luminescence intensity using a ViewLux High-throughput CCD imager equipped with clear filters. Image analysis was done using the Celigo Tumorsphere 1+2+3 application software as previously described. […] The data were exported to Excel, and the average fluorescent intensities were used to calculate the ratio of PI over Hoechst, which was used to quantify viability. […]"}
{"smiles": "CC(NCc1ccc2c(c1)nc(NC(=O)c1ccc(-c3cn[nH]c3)s1)n2CC(C)(C)O)C(C)(C)C", "note": "(stereo not given)", "Potency": "810 nM (active)"}
{"smiles": "CC[C@H]1CN2CCc3cc(OC)c(OC)cc3[C@@H]2C[C@@H]1C[C@H]1NCCc2cc(OC)c(OC)cc21", "Potency": "2040 nM (active)"}
{"smiles": "C=C1C(=CC=C2CCC[C@]3(C)[C@@H]([C@H](C)C=C[C@H](C)C(C)C)CC[C@@H]23)C[C@@H](O)C[C@@H]1O", "Potency": "inactive"}
{"smiles": "CC1(C)O[C@@H]2C[C@@H]3[C@H]4C[C@@H](F)C5=CC(=O)C=C[C@]5(C)[C@@]4(F)[C@@H](O)C[C@]3(C)[C@]2(C(=O)CO)O1", "Potency": "10200 nM (active)"}
{"smiles": "CC[C@]1(O)C[C@@H]2CN(CCc3c([nH]c4ccccc34)[C@@](C(=O)OC)(c3cc4c(cc3OC)N(C)[C@H]3[C@@](O)(C(=O)OC)[C@H](OC(C)=O)[C@]5(CC)C=CCN6CC[C@]43[C@@H]65)C2)C1", "Potency": "45.6 nM (active)"}
